# From article PMC7862700, “An all-to-all approach to the identification of sequence-specific readers for epigenetic DNA modifications on cytosine”
# How the values were obtained:
# Assay in all cases: DAPPL (digital affinity profiling via proximity ligation, sequencing); 10 mM Tris-HCl pH 7.5, 50 mM NaCl, 1 mM DTT, 4% glycerol, room temperature, 30 min; GST-TFs on glutathione beads, 16-mer random dsDNA library, 0.1% formaldehyde crosslink after washing; high values mean tight binding
# Conditions in all cases: protein: recombinant; tags: N-terminal GST; dsDNA, one strand shown
# FLI1 = target: T1, FLI1 (Homo sapiens, UniProt Q01543 1-452)
# T1 sequence: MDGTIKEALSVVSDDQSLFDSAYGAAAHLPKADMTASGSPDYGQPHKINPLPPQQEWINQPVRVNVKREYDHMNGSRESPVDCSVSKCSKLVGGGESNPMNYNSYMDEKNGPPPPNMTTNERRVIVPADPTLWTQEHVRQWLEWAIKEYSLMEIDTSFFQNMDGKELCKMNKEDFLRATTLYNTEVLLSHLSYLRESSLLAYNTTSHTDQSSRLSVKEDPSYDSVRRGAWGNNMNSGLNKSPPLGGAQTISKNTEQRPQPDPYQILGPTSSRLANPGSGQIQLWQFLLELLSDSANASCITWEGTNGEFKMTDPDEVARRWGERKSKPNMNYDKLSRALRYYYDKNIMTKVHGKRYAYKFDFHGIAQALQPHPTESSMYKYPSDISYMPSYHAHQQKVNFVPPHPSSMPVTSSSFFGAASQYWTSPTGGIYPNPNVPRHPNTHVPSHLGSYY
# Procedure, shortened: (§1)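 After expression in yeast as GST fusions, human transcription factors were bound to glutathione beads, DNA-barcoded and mixed with a tag-only sample. The pools were incubated with 200 nmole of a 16-mer random double-stranded DNA library in Tris/NaCl/DTT/glycerol buffer (30 min, room temperature), washed and crosslinked with 0.1% formaldehyde. Proximity ligation with BsaI/T4 ligase ran for 1 h at 37 °C, before PCR amplification and sequencing on an Illumina NextSeq500. Binding signal is a hexamer's read frequency for a factor divided by its frequency for the tag-only sample.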
# ELK1 = target: T2, ELK1 (Homo sapiens, UniProt P19419 1-428)
# T2 sequence: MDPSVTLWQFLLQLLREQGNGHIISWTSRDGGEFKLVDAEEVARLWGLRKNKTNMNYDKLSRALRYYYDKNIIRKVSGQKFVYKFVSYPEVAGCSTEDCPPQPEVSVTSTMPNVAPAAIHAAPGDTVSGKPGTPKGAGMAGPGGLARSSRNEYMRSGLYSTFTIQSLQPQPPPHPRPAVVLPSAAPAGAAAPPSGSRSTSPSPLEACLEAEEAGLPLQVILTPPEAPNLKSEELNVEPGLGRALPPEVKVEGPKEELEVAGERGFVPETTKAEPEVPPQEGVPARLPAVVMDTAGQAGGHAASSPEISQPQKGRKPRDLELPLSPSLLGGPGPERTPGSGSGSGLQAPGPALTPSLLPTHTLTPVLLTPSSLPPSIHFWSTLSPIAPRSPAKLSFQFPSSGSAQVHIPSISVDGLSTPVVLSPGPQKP
# Procedure, shortened: as §1
# GABPA = target: T3, GABPA (Homo sapiens, UniProt Q06546 1-454)
# T3 sequence: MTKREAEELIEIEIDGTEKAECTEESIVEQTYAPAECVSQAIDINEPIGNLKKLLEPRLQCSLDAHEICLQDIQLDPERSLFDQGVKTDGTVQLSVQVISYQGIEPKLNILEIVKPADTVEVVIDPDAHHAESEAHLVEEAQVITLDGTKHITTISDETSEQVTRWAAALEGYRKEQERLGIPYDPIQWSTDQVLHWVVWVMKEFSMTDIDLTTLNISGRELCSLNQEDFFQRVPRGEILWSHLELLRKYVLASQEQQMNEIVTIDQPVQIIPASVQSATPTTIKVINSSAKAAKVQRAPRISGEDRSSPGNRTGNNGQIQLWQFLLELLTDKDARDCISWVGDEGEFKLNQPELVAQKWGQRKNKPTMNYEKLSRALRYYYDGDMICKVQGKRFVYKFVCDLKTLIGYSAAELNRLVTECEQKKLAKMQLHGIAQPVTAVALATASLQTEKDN
# Procedure, shortened: as §1
# ERG = target: T4, ERG (Homo sapiens, UniProt P11308 1-479)
# T4 sequence: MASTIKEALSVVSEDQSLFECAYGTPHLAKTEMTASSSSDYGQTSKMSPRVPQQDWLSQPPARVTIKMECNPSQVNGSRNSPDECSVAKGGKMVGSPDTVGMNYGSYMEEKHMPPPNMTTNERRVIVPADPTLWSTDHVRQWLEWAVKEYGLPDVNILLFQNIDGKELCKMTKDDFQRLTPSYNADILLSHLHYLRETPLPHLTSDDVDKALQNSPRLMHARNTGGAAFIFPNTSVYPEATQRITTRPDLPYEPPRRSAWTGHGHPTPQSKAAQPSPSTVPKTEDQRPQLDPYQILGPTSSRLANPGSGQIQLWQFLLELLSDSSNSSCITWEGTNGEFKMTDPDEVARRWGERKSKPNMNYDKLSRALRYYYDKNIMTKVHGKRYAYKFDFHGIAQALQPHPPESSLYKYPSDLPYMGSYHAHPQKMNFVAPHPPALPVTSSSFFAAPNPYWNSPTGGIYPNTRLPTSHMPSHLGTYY
# Procedure, shortened: as §1
# ELF1 = ELF1 (Homo sapiens, UniProt P32519 1-619)
# Procedure, shortened: as §1
# EHF = target: T5, EHF (Homo sapiens, UniProt Q9NZC4 1-300)
# T5 sequence: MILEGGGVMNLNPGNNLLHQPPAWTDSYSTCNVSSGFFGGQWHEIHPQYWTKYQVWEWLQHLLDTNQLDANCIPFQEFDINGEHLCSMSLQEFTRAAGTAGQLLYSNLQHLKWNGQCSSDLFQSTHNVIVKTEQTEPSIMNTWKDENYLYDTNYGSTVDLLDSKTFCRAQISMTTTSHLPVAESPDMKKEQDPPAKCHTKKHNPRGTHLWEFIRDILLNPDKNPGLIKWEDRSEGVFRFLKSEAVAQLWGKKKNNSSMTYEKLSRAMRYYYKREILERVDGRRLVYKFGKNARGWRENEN
# Procedure, shortened: as §1
# SPIB = SPIB (Homo sapiens, UniProt Q01892 1-262)
# Procedure, shortened: as §1
# ELK3 = target: T6, ELK3 (Homo sapiens, UniProt P41970 1-407)
# T6 sequence: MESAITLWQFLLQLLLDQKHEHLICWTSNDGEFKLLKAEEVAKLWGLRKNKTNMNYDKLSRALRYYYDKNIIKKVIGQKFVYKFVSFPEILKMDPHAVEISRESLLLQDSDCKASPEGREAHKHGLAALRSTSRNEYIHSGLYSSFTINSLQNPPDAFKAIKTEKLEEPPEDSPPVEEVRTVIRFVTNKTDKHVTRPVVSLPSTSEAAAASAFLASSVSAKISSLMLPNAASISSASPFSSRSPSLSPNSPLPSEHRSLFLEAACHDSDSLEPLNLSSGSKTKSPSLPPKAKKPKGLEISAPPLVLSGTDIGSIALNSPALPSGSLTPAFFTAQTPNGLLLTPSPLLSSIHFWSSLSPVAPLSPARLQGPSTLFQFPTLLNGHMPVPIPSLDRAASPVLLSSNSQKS
# Procedure, shortened: as §1
# FEV = target: T7, FEV (Homo sapiens, UniProt Q99581 1-238)
# T7 sequence: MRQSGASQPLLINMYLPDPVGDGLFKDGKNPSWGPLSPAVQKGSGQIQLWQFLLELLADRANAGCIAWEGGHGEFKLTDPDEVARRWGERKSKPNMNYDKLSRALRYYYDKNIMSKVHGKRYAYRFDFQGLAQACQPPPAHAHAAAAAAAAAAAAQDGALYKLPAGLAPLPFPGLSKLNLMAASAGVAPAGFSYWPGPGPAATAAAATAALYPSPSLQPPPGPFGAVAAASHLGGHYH
# Procedure, shortened: as §1
# ETV5 = ETV5 (Homo sapiens, UniProt P41161 1-510)
# Procedure, shortened: as §1
# SPIC = target: T8, SPIC (Homo sapiens, UniProt Q8N5J4 1-248)
# T8 sequence: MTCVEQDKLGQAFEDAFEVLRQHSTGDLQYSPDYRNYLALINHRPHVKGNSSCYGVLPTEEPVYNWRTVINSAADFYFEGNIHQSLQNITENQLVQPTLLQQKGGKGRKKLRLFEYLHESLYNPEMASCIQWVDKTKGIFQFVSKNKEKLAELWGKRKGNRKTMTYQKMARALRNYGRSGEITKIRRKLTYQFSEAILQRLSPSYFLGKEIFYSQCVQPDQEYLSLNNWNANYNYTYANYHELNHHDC
# Procedure, shortened: as §1
# ELF4 = ELF4 (Homo sapiens, UniProt Q99607 1-663)
# Procedure, shortened: as §1
# ETV1 = ETV1 (Homo sapiens, UniProt P50549 1-477)
# Procedure, shortened: as §1
# ERF = target: T9, ERF (Homo sapiens, UniProt P50548 1-548)
# T9 sequence: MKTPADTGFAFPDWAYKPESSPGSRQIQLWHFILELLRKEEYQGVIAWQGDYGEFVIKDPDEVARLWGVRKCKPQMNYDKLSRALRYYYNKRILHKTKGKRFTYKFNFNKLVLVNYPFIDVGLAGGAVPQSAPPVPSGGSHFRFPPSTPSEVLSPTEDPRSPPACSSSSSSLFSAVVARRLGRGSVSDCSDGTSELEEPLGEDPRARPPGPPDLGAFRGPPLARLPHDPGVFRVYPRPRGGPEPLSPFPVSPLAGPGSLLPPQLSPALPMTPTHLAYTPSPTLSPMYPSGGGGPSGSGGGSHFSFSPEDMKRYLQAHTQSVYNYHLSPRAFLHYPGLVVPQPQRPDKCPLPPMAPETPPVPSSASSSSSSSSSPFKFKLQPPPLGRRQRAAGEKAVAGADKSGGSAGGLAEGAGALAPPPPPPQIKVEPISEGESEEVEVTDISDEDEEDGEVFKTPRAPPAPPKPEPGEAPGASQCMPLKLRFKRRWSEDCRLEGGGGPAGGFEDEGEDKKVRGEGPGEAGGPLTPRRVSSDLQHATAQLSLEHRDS
# Procedure, shortened: as §1
# ETV3L = target: T10, ETV3L (Homo sapiens, UniProt Q6ZN32 1-361)
# T10 sequence: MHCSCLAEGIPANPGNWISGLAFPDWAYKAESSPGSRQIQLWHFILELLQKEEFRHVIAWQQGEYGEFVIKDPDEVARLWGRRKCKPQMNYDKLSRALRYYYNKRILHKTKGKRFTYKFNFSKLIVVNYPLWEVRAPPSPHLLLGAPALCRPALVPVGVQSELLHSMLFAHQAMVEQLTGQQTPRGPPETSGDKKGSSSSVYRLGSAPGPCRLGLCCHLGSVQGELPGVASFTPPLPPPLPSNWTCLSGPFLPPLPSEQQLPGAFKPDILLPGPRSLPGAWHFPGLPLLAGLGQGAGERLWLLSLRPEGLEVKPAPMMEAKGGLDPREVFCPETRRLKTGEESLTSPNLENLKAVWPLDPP
# Procedure, shortened: as §1
# ETS2 = target: T11, ETS2 (Homo sapiens, UniProt P15036 1-469)
# T11 sequence: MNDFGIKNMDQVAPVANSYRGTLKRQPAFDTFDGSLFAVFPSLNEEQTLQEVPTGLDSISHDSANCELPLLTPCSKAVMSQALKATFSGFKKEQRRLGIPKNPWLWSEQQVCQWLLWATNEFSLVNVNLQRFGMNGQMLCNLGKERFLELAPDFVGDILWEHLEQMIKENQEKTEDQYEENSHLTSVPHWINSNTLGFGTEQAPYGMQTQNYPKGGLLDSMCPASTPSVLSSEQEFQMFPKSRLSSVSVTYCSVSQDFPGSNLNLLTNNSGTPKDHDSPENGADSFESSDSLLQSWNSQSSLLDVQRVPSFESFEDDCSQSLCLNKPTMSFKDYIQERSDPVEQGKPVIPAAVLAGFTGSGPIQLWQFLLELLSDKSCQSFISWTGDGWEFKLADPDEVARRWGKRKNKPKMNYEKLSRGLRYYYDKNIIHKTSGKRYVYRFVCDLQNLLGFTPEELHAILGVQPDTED
# Procedure, shortened: as §1
# SPDEF = target: T12, SPDEF (Homo sapiens, UniProt O95238 1-335)
# T12 sequence: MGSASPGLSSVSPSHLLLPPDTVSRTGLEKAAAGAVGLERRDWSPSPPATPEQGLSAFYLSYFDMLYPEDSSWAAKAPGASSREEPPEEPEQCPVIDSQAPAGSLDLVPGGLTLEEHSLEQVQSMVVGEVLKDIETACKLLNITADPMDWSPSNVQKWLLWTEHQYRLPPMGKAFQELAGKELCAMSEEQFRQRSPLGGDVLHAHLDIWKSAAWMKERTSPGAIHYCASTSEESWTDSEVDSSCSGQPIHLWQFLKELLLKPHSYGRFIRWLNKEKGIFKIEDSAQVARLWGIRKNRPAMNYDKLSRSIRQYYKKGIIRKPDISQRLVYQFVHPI
# Procedure, shortened: as §1
# ETV3 = target: T13, ETV3 (Homo sapiens, UniProt P41162-2 1-143)
# T13 sequence: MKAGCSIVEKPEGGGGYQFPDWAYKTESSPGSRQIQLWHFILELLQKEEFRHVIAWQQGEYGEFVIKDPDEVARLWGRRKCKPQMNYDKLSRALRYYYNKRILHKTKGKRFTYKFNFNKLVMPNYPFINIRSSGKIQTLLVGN
# Procedure, shortened: as §1
# ETV6 = ETV6 (Homo sapiens, UniProt P41212 1-452)
# Procedure, shortened: as §1
# Sequence of ELF4 (Q99607 whole entry): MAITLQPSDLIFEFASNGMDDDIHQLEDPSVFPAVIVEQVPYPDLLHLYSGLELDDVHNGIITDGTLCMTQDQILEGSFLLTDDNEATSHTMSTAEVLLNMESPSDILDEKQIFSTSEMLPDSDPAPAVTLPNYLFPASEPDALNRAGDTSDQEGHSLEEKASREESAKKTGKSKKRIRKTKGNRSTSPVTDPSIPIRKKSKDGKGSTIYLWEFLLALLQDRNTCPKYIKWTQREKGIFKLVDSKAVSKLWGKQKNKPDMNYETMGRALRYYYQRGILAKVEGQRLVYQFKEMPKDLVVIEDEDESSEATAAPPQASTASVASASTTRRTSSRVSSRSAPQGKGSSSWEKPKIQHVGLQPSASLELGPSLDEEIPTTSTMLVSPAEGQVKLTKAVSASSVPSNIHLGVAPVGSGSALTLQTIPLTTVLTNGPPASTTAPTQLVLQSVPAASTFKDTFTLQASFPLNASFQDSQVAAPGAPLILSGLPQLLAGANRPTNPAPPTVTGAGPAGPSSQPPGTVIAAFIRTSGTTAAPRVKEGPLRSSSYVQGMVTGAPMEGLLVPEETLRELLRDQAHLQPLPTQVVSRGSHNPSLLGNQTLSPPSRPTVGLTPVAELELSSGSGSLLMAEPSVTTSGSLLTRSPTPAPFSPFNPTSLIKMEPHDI
# Sequence of ETV5 (P41161 whole entry): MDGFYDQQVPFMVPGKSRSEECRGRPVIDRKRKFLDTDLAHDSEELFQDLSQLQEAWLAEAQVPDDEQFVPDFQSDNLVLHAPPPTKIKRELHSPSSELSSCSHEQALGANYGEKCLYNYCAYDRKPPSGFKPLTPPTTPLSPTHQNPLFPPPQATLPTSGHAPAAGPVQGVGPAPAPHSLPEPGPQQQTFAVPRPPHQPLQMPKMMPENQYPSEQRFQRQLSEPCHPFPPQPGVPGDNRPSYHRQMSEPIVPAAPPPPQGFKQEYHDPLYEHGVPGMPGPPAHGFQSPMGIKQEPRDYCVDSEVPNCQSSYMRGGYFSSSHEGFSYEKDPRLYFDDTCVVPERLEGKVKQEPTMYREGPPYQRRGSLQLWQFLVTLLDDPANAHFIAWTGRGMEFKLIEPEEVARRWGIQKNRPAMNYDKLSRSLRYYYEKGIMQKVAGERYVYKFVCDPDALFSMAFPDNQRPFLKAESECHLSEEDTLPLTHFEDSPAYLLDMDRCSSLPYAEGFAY
# Sequence of ETV1 (P50549 whole entry): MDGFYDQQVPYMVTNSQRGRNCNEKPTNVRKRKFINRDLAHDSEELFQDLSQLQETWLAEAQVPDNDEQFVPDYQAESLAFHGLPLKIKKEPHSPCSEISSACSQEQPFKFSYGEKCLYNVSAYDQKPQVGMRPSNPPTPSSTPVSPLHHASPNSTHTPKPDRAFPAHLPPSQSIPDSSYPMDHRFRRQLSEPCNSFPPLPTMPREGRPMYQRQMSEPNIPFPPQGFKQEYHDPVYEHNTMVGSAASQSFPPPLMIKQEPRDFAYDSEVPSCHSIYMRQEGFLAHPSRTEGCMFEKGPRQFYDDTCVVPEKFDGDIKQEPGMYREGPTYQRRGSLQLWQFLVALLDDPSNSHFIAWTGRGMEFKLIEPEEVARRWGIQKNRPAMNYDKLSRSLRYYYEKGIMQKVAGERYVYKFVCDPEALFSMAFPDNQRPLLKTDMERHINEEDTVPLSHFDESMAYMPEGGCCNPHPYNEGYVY
# Sequence of ELF1 (P32519 whole entry): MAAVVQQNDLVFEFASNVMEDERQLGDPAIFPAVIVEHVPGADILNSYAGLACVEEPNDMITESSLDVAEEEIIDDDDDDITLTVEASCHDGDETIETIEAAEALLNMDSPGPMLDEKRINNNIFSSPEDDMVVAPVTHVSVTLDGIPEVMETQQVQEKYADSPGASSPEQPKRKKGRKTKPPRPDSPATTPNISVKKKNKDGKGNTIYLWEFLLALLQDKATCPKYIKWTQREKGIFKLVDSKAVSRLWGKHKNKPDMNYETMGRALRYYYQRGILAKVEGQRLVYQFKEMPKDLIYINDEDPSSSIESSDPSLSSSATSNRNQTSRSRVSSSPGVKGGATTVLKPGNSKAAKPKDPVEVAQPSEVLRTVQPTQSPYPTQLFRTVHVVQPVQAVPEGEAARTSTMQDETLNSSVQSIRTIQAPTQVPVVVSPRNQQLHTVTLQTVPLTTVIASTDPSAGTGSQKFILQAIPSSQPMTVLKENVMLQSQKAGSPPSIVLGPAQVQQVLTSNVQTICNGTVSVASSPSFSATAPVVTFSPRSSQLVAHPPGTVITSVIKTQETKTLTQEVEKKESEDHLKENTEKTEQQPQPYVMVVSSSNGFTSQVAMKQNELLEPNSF
# Sequence of SPIB (Q01892 whole entry): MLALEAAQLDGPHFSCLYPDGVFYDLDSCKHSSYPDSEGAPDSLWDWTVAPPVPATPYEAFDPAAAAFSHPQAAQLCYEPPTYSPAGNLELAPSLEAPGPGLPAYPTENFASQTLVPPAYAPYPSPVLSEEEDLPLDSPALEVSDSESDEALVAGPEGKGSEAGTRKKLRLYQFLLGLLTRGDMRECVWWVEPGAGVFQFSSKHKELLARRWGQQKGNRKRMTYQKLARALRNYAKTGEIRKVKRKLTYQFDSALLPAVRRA
# Sequence of ETV6 (P41212 whole entry): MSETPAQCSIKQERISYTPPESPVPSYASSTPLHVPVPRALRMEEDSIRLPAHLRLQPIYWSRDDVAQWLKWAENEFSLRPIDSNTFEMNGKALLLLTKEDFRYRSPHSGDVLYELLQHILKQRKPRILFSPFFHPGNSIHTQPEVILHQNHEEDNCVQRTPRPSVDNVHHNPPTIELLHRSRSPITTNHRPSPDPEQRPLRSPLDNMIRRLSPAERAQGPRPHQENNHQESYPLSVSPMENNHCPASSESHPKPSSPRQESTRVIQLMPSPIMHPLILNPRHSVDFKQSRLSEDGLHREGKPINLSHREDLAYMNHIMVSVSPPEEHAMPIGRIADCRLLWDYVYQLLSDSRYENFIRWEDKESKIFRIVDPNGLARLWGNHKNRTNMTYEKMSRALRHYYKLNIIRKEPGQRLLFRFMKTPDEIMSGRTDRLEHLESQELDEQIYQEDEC
sequence,measurement,setting,value
CGCCCG,binding signal,FLI1,"1.28 fold enrichment (6-mer frequency, TF over GST control)"
same,binding signal,ELK1,"1.2 fold enrichment (6-mer frequency, TF over GST control)"
same,binding signal,GABPA,"1.07 fold enrichment (6-mer frequency, TF over GST control)"
same,binding signal,ERG,"1.14 fold enrichment (6-mer frequency, TF over GST control)"
same,binding signal,ELF1,"1.18 fold enrichment (6-mer frequency, TF over GST control)"
same,binding signal,EHF,"1.11 fold enrichment (6-mer frequency, TF over GST control)"
same,binding signal,SPIB,"1.2 fold enrichment (6-mer frequency, TF over GST control)"
same,binding signal,ELK3,"1.15 fold enrichment (6-mer frequency, TF over GST control)"
same,binding signal,FEV,"1.14 fold enrichment (6-mer frequency, TF over GST control)"
same,binding signal,ETV5,"1.06 fold enrichment (6-mer frequency, TF over GST control)"
same,binding signal,SPIC,"1.17 fold enrichment (6-mer frequency, TF over GST control)"
same,binding signal,ELF4,"1.11 fold enrichment (6-mer frequency, TF over GST control)"
same,binding signal,ETV1,"1.13 fold enrichment (6-mer frequency, TF over GST control)"
same,binding signal,ERF,"1.09 fold enrichment (6-mer frequency, TF over GST control)"
same,binding signal,ETV3L,"1.26 fold enrichment (6-mer frequency, TF over GST control)"
same,binding signal,ETS2,"1.09 fold enrichment (6-mer frequency, TF over GST control)"
same,binding signal,SPDEF,"1.1 fold enrichment (6-mer frequency, TF over GST control)"
same,binding signal,ETV3,"1.3 fold enrichment (6-mer frequency, TF over GST control)"
same,binding signal,ETV6,"1.02 fold enrichment (6-mer frequency, TF over GST control)"
